This is an account of results in the supplement of paper PMC6609913.

SMILES strings stand for the structures. Counter-ions that a name gives are not always drawn. ± gives the standard deviation of the averaged measurements. In all, about 1,300 compounds were measured (“normalised cell viability”: median about 1, lowest 2% from about 0.14 on). Shown is part of a subset that was picked to be rich in the lowest values.

For the assay, the system named is V-C8 (BRCA2-deficient hamster cells). Nature of the assay: normalised cell viability (fraction of plate median); higher = more viable cells (less toxic). Particulars: 5 µM. In short, it runs like this: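 Hamster V-C8 cells lacking BRCA2 and V-C8 cells with BRCA2 restored were seeded in 96-well plates. Library drugs (10 mM DMSO stocks) were added 24 h later at 5 μM in 100 μl medium, next to DMSO control wells, for 3 days (screen 1) or 6 days (screen 2). Cell viability was read by resazurin assay, median-plate normalised (modified robust per cent of sample), and triplicate wells were averaged.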

`Nc1nc(=S)c2ncn([C@@H]3O[C@H](CO)[C@@H](O)[C@H]3O)c2[nH]1` [Thioguanosine] yielded a normalised cell viability (treatment time: 3 days) of 0.307 ± 0.013 and a normalised cell viability (treatment time: 6 days) of 0.28 ± 0.017.
For `O=C1CN(/N=C/c2ccc([N+](=O)[O-])o2)C(=O)N1` [Nitrofurantoin], the normalised cell viability by setting is: (treatment time: 3 days) 0.937 ± 0.025; (treatment time: 6 days) 1.15 ± 0.29.
Take `CC(C)/N=c1\cc2n(-c3ccc(Cl)cc3)c3ccccc3nc-2cc1Nc1ccc(Cl)cc1` [Clofazimine]: the normalised cell viability (treatment time: 3 days) was determined as 0.148 ± 0.0016 and the normalised cell viability (treatment time: 6 days) amounted to 0.133 ± 0.017.
On the same counts, the results for `CC(C)NCC(O)COc1ccc(CCOCC2CC2)cc1` (stereo unspecified) [Betaxolol hydrochloride] are 0.1577 ± 0.00096 and 0.136 ± 0.014.
Regarding `O=C(O)CCNC(=O)c1ccc(/N=N/c2ccc(O)c(C(=O)O)c2)cc1` [Balsalazide Sodium], the normalised cell viability is, setting by setting: (treatment time: 3 days) 0.973 ± 0.027; (treatment time: 6 days) 0.953 ± 0.13.
The compound `Nc1ccn([C@H]2CC[C@@H](CO)O2)c(=O)n1` [Zalcitabine] had a normalised cell viability (treatment time: 3 days) of 1.02 ± 0.059 and a normalised cell viability (treatment time: 6 days) of 1.04 ± 0.044.
Consider `COc1cc2nc(N(C)CCCNC(=O)C3CCCO3)nc(N)c2cc1OC` (stereo unspecified) [Alfuzosin hydrochloride], for which the normalised cell viability is 0.987 ± 0.056 (treatment time: 3 days) and 1.08 ± 0.08 (treatment time: 6 days).
As to `Cc1c(N)c(=O)n(-c2ccccc2)n1C` [Ampyrone], the normalised cell viability runs as follows: (treatment time: 3 days) 1.01 ± 0.12; (treatment time: 6 days) 1.06 ± 0.055.
Take `CC(C)NC[C@@H](O)COc1cccc2ccccc12` [(R)-Propranolol hydrochloride]: the normalised cell viability runs as follows: (treatment time: 3 days) 0.914 ± 0.085; (treatment time: 6 days) 1.06 ± 0.085.
On the same counts, the results for `Cc1cnc(C(=O)NCCc2ccc(S(=O)(=O)NC(=O)NC3CCCCC3)cc2)cn1` [Glipizide] are 1.093 ± 0.0089 and 1.13 ± 0.034.
The corresponding values for `c1ccc(CC2=NCCN2)cc1` [Tolazoline hydrochloride] are 1 ± 0.025 and 0.98 ± 0.038.
On to `O=C1[C@H](CC[C@H](O)c2ccc(F)cc2)[C@@H](c2ccc(O)cc2)N1c1ccc(F)cc1` [Ezetimibe], for which the normalised cell viability is, setting by setting: (treatment time: 3 days) 1.02 ± 0.093; (treatment time: 6 days) 1.03 ± 0.022.
For the compound `CN1CCN(C2=Nc3ccccc3Oc3ccc(Cl)cc32)CC1` [Loxapine succinate], the normalised cell viability (treatment time: 3 days) came out at 1.17 ± 0.063 and the normalised cell viability (treatment time: 6 days) amounted to 1.15 ± 0.03.
`COC(=O)CCc1ccc(OCC(O)CNC(C)C)cc1` (stereo unspecified) [Esmolol hydrochloride]: the normalised cell viability is, setting by setting: (treatment time: 3 days) 1.04 ± 0.077; (treatment time: 6 days) 0.939 ± 0.08.
On the same counts, the results for `CC(NCCC(c1ccccc1)c1ccccc1)c1ccccc1` (stereo unspecified) [Fendiline hydrochloride] are 0.197 ± 0.018 and 0.496 ± 0.16.
The corresponding values for `Clc1ccc(C(Cn2ccnc2)OCc2csc3c(Cl)cccc23)c(Cl)c1` (stereo unspecified) [Sertaconazole nitrate] are 0.737 ± 0.18 and 0.821 ± 0.12.
Consider `C=CCOC(Cn1ccnc1)c1ccc(Cl)cc1Cl` (stereo unspecified) [Enilconazole], for which the normalised cell viability is, setting by setting: (treatment time: 3 days) 0.93 ± 0.04; (treatment time: 6 days) 0.943 ± 0.015.
On to `Clc1ccc(CO/N=C(\Cn2ccnc2)c2ccc(Cl)cc2Cl)c(Cl)c1` [Oxiconazole Nitrate], for which the normalised cell viability was 0.807 ± 0.043 (treatment time: 3 days) and 0.898 ± 0.043 (treatment time: 6 days).
In the case of `C#CCN[C@@H]1CCc2ccccc21` [Rasagiline], the normalised cell viability (treatment time: 3 days) was 1.08 ± 0.055 and the normalised cell viability (treatment time: 6 days) was determined as 1.06 ± 0.038.
The corresponding values for `CN1CCN(C(c2ccccc2)c2ccc(Cl)cc2)CC1` (stereo unspecified) [Chlorcyclizine hydrochloride] are 0.947 ± 0.019 and 0.979 ± 0.073.
For the compound `CCC(Cc1c(I)cc(I)c(N)c1I)C(=O)O` (stereo unspecified) [Iopanoic acid], the normalised cell viability amounted to 0.999 ± 0.036 (treatment time: 3 days) and 1.07 ± 0.033 (treatment time: 6 days).
Consider `CC(C)NCC(O)COc1ccc(COCCOC(C)C)cc1` (stereo unspecified) [Bisoprolol fumarate], for which the normalised cell viability (treatment time: 3 days) was 1.04 ± 0.044 and the normalised cell viability (treatment time: 6 days) amounted to 1.16 ± 0.049.
The corresponding values for `Nc1ccn([C@@H]2O[C@H](CO)[C@@H](O)[C@@H]2O)c(=O)n1` [Cytarabine] are 0.206 ± 0.0091 and 0.196 ± 0.022.
The corresponding values for `Cc1cc(C2CCCCC2)n(O)c(=O)c1` [Ciclopirox ethanolamine] are 0.207 ± 0.012 and 0.23 ± 0.015.
On the same counts, the results for `COC(=O)C1=C(C)NC(C)=C(C(=O)OCC(C)C)C1c1ccccc1[N+](=O)[O-]` (stereo unspecified) [Nisoldipine] are 0.889 ± 0.059 and 0.894 ± 0.019.
In the case of `Cc1cc(NS(=O)(=O)c2ccc(N)cc2)no1` [Sulfamethoxazole], the normalised cell viability by setting is: (treatment time: 3 days) 1.02 ± 0.028; (treatment time: 6 days) 0.959 ± 0.076.
With `CN[C@@H]1[C@@H](O)[C@@H](O[C@@H]2[C@@H](O)[C@H](O[C@H]3OC(CN)=CC[C@H]3N)[C@@H](N)C[C@H]2N)OC[C@]1(C)O` [Sisomicin sulfate], the normalised cell viability was 0.157 ± 0.0072 (treatment time: 3 days) and 0.145 ± 0.0056 (treatment time: 6 days).
On the same counts, the results for `CN(C)CCn1nnnc1SCC1=C(C(=O)O)N2C(=O)[C@@H](NC(=O)Cc3csc(N)n3)[C@H]2SC1` [Cefotiam hydrochloride] are 0.996 ± 0.028 and 1.12 ± 0.093.
On the same counts, the results for `CCC(C)(CN(C)C)OC(=O)c1ccccc1` (stereo unspecified) [Amyleine hydrochloride] are 1.074 ± 0.0072 and 1.02 ± 0.036.
Regarding `Cc1cccc(N(C)C(=S)Oc2ccc3ccccc3c2)c1` [Tolnaftate], the normalised cell viability by setting is: (treatment time: 3 days) 1 ± 0.041; (treatment time: 6 days) 0.983 ± 0.02.
On the same counts, the results for `CCc1cccc(CC)c1NC(=O)CN(CC(=O)O)CC(=O)O` [Etifenin] are 1.07 ± 0.047 and 1.04 ± 0.043.
For the compound `Nc1ccn([C@@H]2CS[C@H](CO)O2)c(=O)n1` [Lamivudine], the normalised cell viability turned out to be 0.147 ± 0.0082 (treatment time: 3 days) and 0.139 ± 0.012 (treatment time: 6 days).
On the same counts, the results for `CC(C)(O)c1ccccc1CC[C@@H](SCC1(CC(=O)O)CC1)c1cccc(/C=C/c2ccc3ccc(Cl)cc3n2)c1` [Montelukast] are 1.09 ± 0.11 and 1.1 ± 0.052.
